Source: PubChem BioAssay
CYP2C19 activ: human CYP2C19 activators, primary screen, biochemical, luminescence | Cytochrome P450 2C19 (Homo sapiens), P33261 | recombinant CYP2C19, luciferin-H EGE luminescence; hits give high values; 0 = fully inhibited enzyme, 1 = untreated enzyme | activation factor at 5 µM | 96,000 tested, under 10 active;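 active = activation factor of at least 2 at 5 µM in the primary screen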
CYP2C9 act: human CYP2C9 activators, primary screen, biochemical, luminescence. Cytochrome P450 2C9 (Homo sapiens), P11712. recombinant CYP2C9, luciferin-H conversion; hits give high values; factor 1 = untreated enzyme, 0 = blocked. activation factor at 5 µM. hit rate 1.4% among 96,000;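 active = activation factor of 2 or more for CYP2C9 at a 5 µM dose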
CYP2C19 inh: blockers of cytochrome P450 2C19 activity – biochemical, luminescence, ADME assay, primary screen. P33261. CYP2C19 Supersomes, luciferin-H EGE luminescence, 30 min. inhibition, % at 5 µM. hit rate 21% among 96,000;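 active = CYP2C19 inhibition above a set limit at 5 µM in the primary screen, cut at about 50% in these data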
CYP2C9 inh: blockers of cytochrome P450 2C9 activity – biochemical, luminescence, ADME assay, primary screen. P11712. inhibition, % at 5 µM. CYP2C9 Supersomes, luciferin-H conversion. AID 777, 2007. hit rate 20% among 96,000;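 active = blocking of liver enzyme CYP2C9 beyond about 50% at 5 µM, limit read from the data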
PLAP act: PLAP enzyme activators, biochemical, luminescence, HTS | Alkaline phosphatase, placental type (Homo sapiens), P05187 | hit rate 1.2% among 96,000 | activation fold at 20 µM | purified PLAP enzyme, luminescent substrate read-out; hits give high values; in the data active = activation fold above about 2
Target sequence (P05187 whole entry, looked up): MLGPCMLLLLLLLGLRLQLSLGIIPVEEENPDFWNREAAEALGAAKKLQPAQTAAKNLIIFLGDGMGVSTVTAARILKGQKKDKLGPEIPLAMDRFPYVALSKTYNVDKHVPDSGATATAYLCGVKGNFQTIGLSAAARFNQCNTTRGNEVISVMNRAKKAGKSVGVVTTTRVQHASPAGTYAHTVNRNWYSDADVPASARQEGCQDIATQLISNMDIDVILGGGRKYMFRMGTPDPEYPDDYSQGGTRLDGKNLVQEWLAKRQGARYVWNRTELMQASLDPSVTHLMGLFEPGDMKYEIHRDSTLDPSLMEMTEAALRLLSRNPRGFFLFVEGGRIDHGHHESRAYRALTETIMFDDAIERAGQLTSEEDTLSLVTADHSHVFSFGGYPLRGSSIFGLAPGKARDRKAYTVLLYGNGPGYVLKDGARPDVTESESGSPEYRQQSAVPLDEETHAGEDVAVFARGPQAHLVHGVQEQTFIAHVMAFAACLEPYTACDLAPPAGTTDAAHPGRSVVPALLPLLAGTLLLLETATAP
Of the large screens only hits and unclear results are named; the others gave an inactive call. The list is not random: actives were taken first. Their share in the collection is about 31%.

Cc1ccc(S(=O)(=O)N(C)c2ccc(OCC(=O)OCc3c(C)noc3C)cc2)cc1	CYP2C19 inh 79, CYP2C9 inh 75
CCCCCC(=O)Nc1ccc(N2CCN(CC)CC2)c(Cl)c1	CYP2C9 inh 67
Cn1c(=O)cc(OCCCC(=O)N2CCN(c3ccccc3)CC2)c2ccccc21	CYP2C19 inh 80, CYP2C9 inh 61
O=C(c1ccc(CS(=O)(=O)c2ccc(Br)cc2)o1)N1CCOCC1	none
Cc1c(Br)c([N+](=O)[O-])nn1CC(=O)NCc1cccs1	none
Cc1ccccc1-c1nnc2s/c(=C\c3ccc(N(C)C)cc3)c(=O)n12	none
O=C(NCc1ccccc1)C1CCN(C(=O)NCc2ccccc2)CC1	none
Cc1nn(-c2ccccc2)c(C)c1/C=N/NC(=O)c1cc(-c2ccc(Cl)s2)[nH]n1	none
Cc1ccccc1N(CC(=O)NCc1ccncc1)S(C)(=O)=O	CYP2C19 inh 97, CYP2C9 inh 86
CCOC(=O)C(C)Sc1nnc(CNC(=O)c2ccc(OC)cc2)n1C1CCCCC1 (stereo not drawn)	CYP2C19 inh 62
COc1ccc(CNc2oc(COc3ccccc3Cl)nc2C#N)cc1	none
O=C(c1cccs1)N1CCN(c2ccc(F)cc2)CC1	none
CCN(CCCNS(=O)(=O)c1ccc2c(c1)oc(=O)n2C)c1cccc(C)c1	CYP2C19 inh 59
CCOC(=O)c1cc(-c2ccc(C)cc2)n(CCC(=O)NCCCOC)c1C	CYP2C19 inh 93.0, CYP2C9 inh 100.0
O=C(CCc1ccccc1)Nc1ncn[nH]1	PLAP act 2.6
Nc1nc(SCc2nnc(SCC(=O)O)n2-c2ccccc2)nc2sc3c(c12)CCCC3	none
COc1ccccc1-c1cc(C(F)(F)F)n2ncc(S(=O)(=O)c3ccccc3)c2n1	CYP2C9 inh 97
O=C(NCc1ccc(Cl)cc1)c1ccc(Br)o1	CYP2C19 inh 95, CYP2C9 inh 59
Nc1c(C(=O)NCc2ccco2)c2nc3ccccc3nc2n1CCc1ccccc1F	CYP2C9 inh 52
CC(O)CCC(=O)NCCNC(=O)CCC(C)O (stereo not drawn)	none
Cc1ccc(NCc2nnc(SCC(=O)Nc3ccccc3)n2CC2CCCO2)c(C)c1 (stereo not drawn)	CYP2C19 inh 52
COc1ccccc1NC(=O)N(Cc1ccco1)Cc1cc2cc(C)cc(C)c2[nH]c1=O	CYP2C19 inh 60, CYP2C9 inh 62
COc1ccc(NC(=O)c2cccc(NC(=O)C3C4CC5OC(=O)C3C5C4)c2)c(OC)c1 (stereo not drawn)	none
CCOC(=O)C1CCCN(C(=O)c2c(-c3ccccc3Cl)noc2C)C1 (stereo not drawn)	CYP2C19 inh 79, CYP2C9 inh 69
COC(=O)c1c(C)n(-c2ccc(OC)cc2)c2ccc(O)cc12	CYP2C19 inh 79, CYP2C9 inh 67
N=C1/C(=C/c2cccs2)C(=O)N=C2SN=C(SCc3ccccc3)N12	CYP2C9 inh 93
O=C(CCCCCN1C(=O)CCC1=O)Nc1ccc2c(c1)OCCO2	none
CS(=O)(=O)N(CCc1ccccc1)CC(=O)Nc1ccc2c(c1)OCO2	none
Nc1nn(S(=O)(=O)c2cccc3nsnc23)cc1-c1ccc(Br)cc1	CYP2C19 inh 99.8, CYP2C9 inh 99.6
CCC(Sc1nc2ccccc2c2nc3ccccc3n12)C(=O)NCc1ccco1 (stereo not drawn)	CYP2C9 inh 78
Cc1cc(SCC(=O)N/N=C/c2ccc(O)c(O)c2O)c(C)cc1Br	PLAP act 2.2
COc1cc(/C=N/NC(=O)CSc2cc(C)c(Br)cc2C)ccc1O	CYP2C9 inh 76.1
CCSc1nnc([C@H](C)NC(=O)OC(C)(C)C)o1	none
CCOC(=O)C(Sc1cc(C)nc(N)n1)C(C)=O (stereo not drawn)	none
CC(C)CC(=O)Nc1nc2c(c(=O)[nH]1)CCCC2	none
O=C(c1cccc(C(=O)N2CCN(c3ccccc3F)CC2)n1)N1CCN(c2ccccc2F)CC1	CYP2C19 inh 90, CYP2C9 inh 86
COc1cccc(CNCCOCCO)c1OC	none
CN=C(Nc1cc(C)nn1-c1ccccc1)c1ccccc1	CYP2C19 inh 81
CCOC(=O)c1cc(NC(=O)Nc2ccccc2OC)c(C)nc1C	none
CCC(CC)C(=O)Nc1c2c(nn1-c1ccc(OC)cc1)CS(=O)(=O)C2	CYP2C9 inh 55
CCOC(=O)C(C)Oc1ccc(=O)n(-c2ccccc2)n1 (stereo not drawn)	none
O=C(CSc1c(Cl)cccc1Cl)N1CCC(c2nc3ccccc3s2)CC1	none
COC(=O)c1cc(OC)c(OC)cc1NC(=O)c1ccc(OC)c(OC)c1	none
Cc1ccccc1C(=O)c1c[nH]c(C(=O)NCc2ccco2)c1	none
O=c1c2ccccc2c(C=NCCO)c(O)n1-c1ccccc1	none
COCCN(C(=O)Cc1cccs1)c1nnc(-c2ccncc2)s1	CYP2C19 inh 97.5, CYP2C9 inh 73.2
O=S(=O)(Nc1ccc2nc(C(F)(F)F)[nH]c2c1)c1ccccc1	CYP2C19 inh 100, CYP2C9 inh 81
CCCC(=O)N1CCN(c2ccc(NC(=S)NC(=O)CC)cc2)CC1	CYP2C19 inh 51
O=C(NCc1cccs1)C1CC(=O)N(c2ccc(F)cc2)C1 (stereo not drawn)	CYP2C19 inh 58.8
COCCNC(=O)c1ccccc1NC(=O)c1ccccc1N(C)S(=O)(=O)c1ccc(C)cc1	CYP2C19 inh 84, CYP2C9 inh 95
COc1ccc2c(c1)c1nc3ccccc3nc1n2CCn1c(=O)oc2ccccc21	none
CN1CCc2nc3sc(C(=O)C45CC6CC(CC(C6)C4)C5)c(N)c3cc2C1	none
COc1ccc(NC(=O)CSc2nccc(C)n2)cc1	CYP2C19 inh 50.7
CCOc1cc(C(=O)N2CCN(c3ccc(C(C)=O)cc3)CC2)cc(OCC)c1OCC	none
O=C(O)c1ccccc1C(=O)N1CC=C(c2ccccc2)CC1	none
CCOc1ccccc1OCC(=O)NC1CCCCC1	none
CC(NC(=O)c1ccco1)C(c1cccs1)N1CCN(c2ccc(F)cc2)CC1 (stereo not drawn)	none
Cc1csc(N(C(=O)c2cccc(S(=O)(=O)N(C)C)c2)c2ccccc2)n1	none
CCc1ccc(NC(=O)Cn2c(=O)n(CCCC(=O)NCc3ccco3)c(=O)c3ccccc32)cc1	none
Cc1nc(Sc2ccccc2)c(C#N)cc1-c1ccccc1	CYP2C19 inh 58, CYP2C9 inh 70
COc1ccc(Cn2c(=O)sc3ccccc32)cc1	CYP2C19 inh 50, CYP2C9 inh 68
